# Data as given in PubChem BioAssay AID2515 (National Center for Advancing Translational Sciences (NCATS), 2010).
# Inconclusive results are not listed. The source made the active and inactive calls. Calls come from the whole dose curve; as a rule, active = well fitted inhibition curve with a large enough effect; inconclusive = small, poorly fitted or top-dose-only effect; inactive = flat fitted curve, though single readings scatter.
# Target: Luciferin 4-monooxygenase (Photinus pyralis) (UniProt P08659)
# Assay: Counterscreen Assay for Enhancers of SMN2 Splice Variant Expression: Interaction with Luciferase Reporter for Probe SAR
# Settings: purified firefly luciferase, luminescence inhibition
# From the text: NIH Chemical Genomics Center [NCGC] NIH Molecular Libraries Probe Production centers Network [MLPCN] MLPCN Grant: R03 MH084179-01 Assay Submitter (PI): Elliot Androphy NCGC Assay Overview: Spinal muscular atrophy (SMA) is caused by insufficient levels of the survival motor neuron protein SMN. The SMN locus on chromosome 5q13 contains two inverted copies of SMN called SMN1 and SMN2 which are 99% identical at the amino acid level. SMN1 is a fully functional protein and SMN2 skips exon 7 90% of the time. Skipping of exon 7 produces non-functional protein product. 10% of the SMN2 protein includes exon 7 and is fully functional. In the SMA disease state, mutations in the SMN1 locus are the cause of the disease state. […]
# NCGC Assay Protocol Summary: The primary screen utilizes a luciferase reporter gene assay, combining the promoter and splicing based cassettes in tandem with the major portion of the native SMN1 cDNA, and then transfected into HEK293 cells. […] Sequence, Parameter, Value, Description (1) Reagent, 2.5 uL, Enzyme in buffer (note A) (2) Compound, 23 nL, From stock solutions (3) Time, 5 minutes, Room temp (4) Reagent#2.5 ul, Luciferase detection reagent (note B) (5) Detector, 1 sec integrate, Luminescent read on Viewlux (note C) Sigma enzyme (1 mg) considered to be MW 61,000 diluted in 357 ul assay buffer to 50 uM stock. […]
# Sequence of Luciferin 4-monooxygenase (Photinus pyralis) (P08659 whole entry, looked up, canonical isoform): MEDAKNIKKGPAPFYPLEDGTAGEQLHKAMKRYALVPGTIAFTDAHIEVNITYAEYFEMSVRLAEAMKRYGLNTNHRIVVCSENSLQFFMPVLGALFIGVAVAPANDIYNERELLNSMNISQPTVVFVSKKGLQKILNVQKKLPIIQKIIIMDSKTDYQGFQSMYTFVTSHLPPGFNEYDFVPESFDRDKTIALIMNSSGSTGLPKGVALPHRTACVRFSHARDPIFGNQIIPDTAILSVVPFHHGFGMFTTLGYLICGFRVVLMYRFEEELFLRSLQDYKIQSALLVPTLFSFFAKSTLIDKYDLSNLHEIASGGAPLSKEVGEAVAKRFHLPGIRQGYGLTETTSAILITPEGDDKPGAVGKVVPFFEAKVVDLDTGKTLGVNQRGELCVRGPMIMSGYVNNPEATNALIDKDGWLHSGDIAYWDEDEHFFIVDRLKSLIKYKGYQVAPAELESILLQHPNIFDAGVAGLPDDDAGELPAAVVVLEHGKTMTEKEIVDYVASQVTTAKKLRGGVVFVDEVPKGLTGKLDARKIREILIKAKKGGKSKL
structure (smiles),measurement,value
Brc1ccc(-c2csc(N3CCCCC3)n2)cc1,Potency,17.9 µM (active)
